Assay [1] concerns the target Bile acid receptor (Homo sapiens) (UniProt Q96RI1). Nature of the assay: ATG_IR1_CIS: Attagene CIS-FACTORIAL HepG2 Assay for human Nuclear Receptor Subfamily 1 Group H Member 4 (NR1H4), IR1 submotif (AID 2282946). As to conditions: IR1 reporter transcription, actives raise or lower the signal. Summed up:
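HepG2 cells transiently transfected with multiplexed cis-element reporter units read endogenous transcription factor activity. After 24 h compound exposure, reporter mRNA was quantified by RT-PCR, fluorescent labelling, HpaI digestion and capillary electrophoresis; bidirectional fitting versus DMSO baseline.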

Assay [2] is described as follows: ATG_ISRE_CIS: Attagene CIS-FACTORIAL HepG2 Assay for human Interferon Regulatory Factor 1 (IRF1) binding to an Interferon-Stimulated Response Element (ISRE) (AID 2282948). The note with it: HepG2 ISRE cis-reporter (Attagene), mRNA transcription readout; actives raise or lower the signal. An outline of the steps: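 Read-out: fluorescent RT-PCR products resolved by capillary electrophoresis, reporting endogenous transcription factor activity via ISRE-driven reporter mRNA in transfected HepG2 cells dosed for 24 h; gain or loss fitted relative to DMSO.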

Assay [3] in a line: ATG_M_32_CIS: Attagene CIS-FACTORIAL HepG2 Assay for M32 Transcription Factor (Internal Marker) (AID 2282949).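 Also: background control marker of the multiplexed CIS panel rather than a real target.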 As to conditions: HepG2 Attagene cis-factorial M32 reporter, mRNA; actives raise or lower the signal. Summed up:
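HepG2 transfectants (cis-regulated reporter transcription units) dosed 24 h. Reporter mRNA by RT-PCR plus CE, analysed as gain or loss relative to DMSO.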

Assay [4] is described as follows: ATG_M_06_CIS: Attagene CIS-FACTORIAL HepG2 Assay for M06 Transcription Factor (Internal Marker) (AID 2282950). As to conditions: HepG2 Attagene CIS-FACTORIAL M06 internal marker reporter; actives raise or lower the signal. Summed up: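 Fluorescence-labelled RT-PCR products from cis-promoter reporter units, cut with HpaI and resolved by capillary electrophoresis, give the signal. Cells are human HepG2, dosed for 24 h. Serves as background control, fitted relative to DMSO.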

Assay [5] deals with Hypoxia-inducible factor 1-alpha (Homo sapiens) (UniProt Q16665). Nature of the assay: ATG_HIF1a_CIS: Attagene CIS-FACTORIAL HepG2 Assay for human Hypoxia Inducible Factor 1 (HIF1A) (AID 2282951). As to conditions: HepG2 Attagene cis-factorial HIF1a reporter transcription; actives raise or lower the signal. Summed up: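 HepG2, transient cis-reporter library, 24 h dosing. RNA → RT (oligo dT) → PCR → 6-FAM primer extension → HpaI → CE. Bidirectional curve fit vs DMSO.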

The target of assay [6] is Hepatocyte nuclear factor 6 (Homo sapiens) (UniProt Q9UBC0). Nature of the assay: ATG_HNF6_CIS: Attagene CIS-FACTORIAL HepG2 Assay for human Hepatocyte Nuclear Factor 6 (HNF6) (AID 2282952). As to conditions: HepG2 Attagene cis-factorial HNF6 reporter transcription; actives raise or lower the signal. Summed up: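 Endogenous transcription factor activity in human HepG2 liver cells was captured through cis-regulated reporter constructs. After 24 h treatment, reporter mRNA was measured by RT-PCR with capillary electrophoresis, and activity was fitted in both directions relative to DMSO.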

Assay [7] in a line: ATG_MRE_CIS: Attagene CIS-FACTORIAL HepG2 Assay for human Metal Responsive Element (MRE) (AID 2282954). As to conditions: HepG2 MRE cis-reporter transcription, Attagene multiplex; actives raise or lower the signal. Summed up:
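Endogenous MRE-dependent transcription read as reporter mRNA in transiently transfected human HepG2 cells at 24 h. RNA reverse-transcribed, PCR-amplified, labelled and resolved by capillary electrophoresis; gain or loss relative to DMSO.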

Assay [8] in a line: ATG_PBREM_CIS: Attagene CIS-FACTORIAL HepG2 Assay for human Phenobarbital-responsive Enhancer Module (PBREM) (AID 2282955). As to conditions: HepG2 PBREM cis-reporter, Attagene multiplexed transcription; actives raise or lower the signal. An outline of the steps: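 HepG2, transient MRTU transfection, 24 h dosing; RNA → oligo(dT) RT → PCR → 6-FAM extension → HpaI → CE. Bidirectional fit vs DMSO.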

The target in assay [9] is Paired box protein Pax-6 (Homo sapiens) (UniProt P26367). Nature of the assay: ATG_Pax6_CIS: Attagene CIS-FACTORIAL HepG2 Assay for human Paired Box 6 (PAX6) (AID 2282956). As to conditions: HepG2 CIS-FACTORIAL PAX6 reporter transcription, RNA readout; actives raise or lower the signal. An outline of the steps:
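Readout: reporter transcript fluorescence after RT-PCR and capillary electrophoresis. Cells: HepG2, transiently transfected with cis-regulated MRTUs. Exposure 24 h. Gain or loss of signal fitted bidirectionally relative to DMSO.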

A short description of assay [10]: ATG_PXRE_CIS: Attagene CIS-FACTORIAL HepG2 Assay for human Pregnane X Receptor Element (PXRE) (AID 2282957). As to conditions: HepG2 Attagene CIS-FACTORIAL PXRE reporter, mRNA; actives raise or lower the signal. Summed up:
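Endogenous transcription factor activity in HepG2 was gauged through induction of reporter mRNA driven by a cis-regulating promoter element, sampled 24 h post-treatment. Activity was fitted in both directions against DMSO negative control.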

Assay [11] is described as follows: ATG_RORE_CIS: Attagene CIS-FACTORIAL HepG2 Assay for human RAR-related Orphan Receptor Element (RORE) (AID 2282959). The note with it: HepG2 Attagene cis-factorial RORE reporter, mRNA; actives raise or lower the signal. An outline of the steps:
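Multiplexed reporter assay measuring mRNA induction from a cis promoter element in transiently transfected HepG2 cells after 24 h treatment. Detection via RT-PCR and capillary electrophoresis fluorescence; DMSO serves as baseline.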

A short description of assay [12]: ATG_Sox_CIS: Attagene CIS-FACTORIAL HepG2 Assay for human SRY-box transcription factor (SOX) (AID 2282960). As to conditions: HepG2 Attagene cis-factorial SOX reporter, mRNA; actives raise or lower the signal. Summed up:
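Cells were transfected with reporter constructs under cis-regulatory promoters, then exposed to chemicals for 24 h. Reporter transcripts were quantified by fluorescence after RT-PCR and capillary electrophoresis; activity was fitted in both directions against DMSO.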

Assay [13] has as its target Transcription factor Sp1 (Homo sapiens) (UniProt P08047). Nature of the assay: ATG_Sp1_CIS: Attagene CIS-FACTORIAL HepG2 Assay for human Specificity Protein 1 (Sp1) (AID 2282961). The note with it: HepG2 Sp1 cis-reporter transcription, actives raise or lower the signal. Summed up:
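Measures mRNA induction of an Sp1-linked reporter in HepG2 cells 24 h post-dosing. Multiplexed reporters read by RT-PCR and capillary electrophoresis; DMSO serves as negative control and baseline.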

The nature of assay [14]: ATG_SREBP_CIS: Attagene CIS-FACTORIAL HepG2 Assay for human Sterol Regulatory Element Binding (SREBP) (AID 2282962). As to conditions: HepG2 Attagene cis-factorial SREBP reporter, mRNA; actives raise or lower the signal. Summed up:
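Readout: fluorescent reporter-transcript peaks resolved by capillary electrophoresis after RT-PCR. Cells were human HepG2 carrying transfected cis-promoter reporter constructs, dosed for 24 h. Gain or loss of signal was fitted against DMSO controls.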

Assay [15] has as its target Signal transducer and activator of transcription 3 (Homo sapiens) (UniProt P40763). Nature of the assay: ATG_STAT3_CIS: Attagene CIS-FACTORIAL HepG2 Assay for human Signal Transducer and Activator of Transcription 3 (STAT3) (AID 2282963). As to conditions: HepG2, Attagene cis-factorial STAT3 reporter transcription; actives raise or lower the signal. An outline of the steps: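 Readout is reporter transcript quantified by RT-PCR and capillary electrophoresis, with 6-FAM primer extension and HpaI digestion. Total RNA is taken 24 h after dosing transiently transfected HepG2 carrying cis-regulated reporter units. Bidirectional fit against DMSO.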

Assay [16] in a line: ATG_TA_CIS: Attagene CIS-FACTORIAL HepG2 Assay for human TA Basal Promoter (AID 2282964). The note with it: HepG2 Attagene CIS-factorial TA basal promoter reporter; actives raise or lower the signal. Summed up:
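Multiplexed mRNA reporter assay, HepG2, 24 h. Reporter cDNA amplified, 6-FAM primer-extended, HpaI-cut, CE-sized; DMSO = negative control and baseline.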

Assay [17] in a line: ATG_PPRE_CIS: Attagene CIS-FACTORIAL HepG2 Assay for human Peroxisome Proliferator-activated Response Element (PPRE) (AID 2282958). The note with it: HepG2 PPRE cis-element reporter, Attagene transcription factor profiling; actives raise or lower the signal. An outline of the steps:
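Transcript-level reporter induction in transfected HepG2 cells after 24 h chemical exposure, quantified by fluorescence from RT-PCR products separated by capillary electrophoresis.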

Assay [18] can be described thus: ATG_GRE_CIS: Attagene CIS-FACTORIAL HepG2 Assay for human Glucocorticoid Response Elements (GRE) (AID 2282947). As to conditions: HepG2 GRE cis-reporter, Attagene multiplex mRNA; actives raise or lower the signal. An outline of the steps:
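Reporter transcripts read by RT-PCR with capillary electrophoresis fluorescence after a 24 h chemical exposure of HepG2 cells transiently transfected with multiple cis-element reporter units. Gain or loss fitted against DMSO.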

The target of assay [19] is Heat shock factor protein 1 (Homo sapiens) (UniProt Q00613). Nature of the assay: ATG_HSE_CIS: Attagene CIS-FACTORIAL HepG2 Assay for human Heat Shock Transcription Factor 1 (HSE) (AID 2282953). The note with it: HepG2 HSE cis-reporter, Attagene RNA transcription; actives raise or lower the signal. An outline of the steps:
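After a 24 h incubation with test chemical, transfected HepG2 cells were harvested for RNA; reporter transcripts were measured by RT-PCR and capillary electrophoresis. Values reflect gain or loss of signal relative to DMSO.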

Assay [20] in a line: ATG_TCF_b_cat_CIS: Attagene CIS-FACTORIAL HepG2 Assay for human T-Cell-Factor with beta-catenin (TCF/b-cat) (AID 2282965). The note with it: HepG2 TCF/beta-catenin cis-reporter transcription, actives raise or lower the signal. Summed up: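 Endogenous transcription factor activity is captured through cis-promoter reporter constructs transiently introduced into human HepG2 liver cells. Induced reporter mRNA is measured after 24 h and fitted bidirectionally relative to DMSO.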

For four molecules, outcome and AC50 results are on record in PubChem BioAssay (EPA / NIEHS).

As a reminder, the AC50 is the concentration at which the activity in the assay is half-maximal.

SMILES strings stand for the structures. Calls of active or inactive are those of the source. The calls were made as follows: active = hit-call score of the fitted dose curve at least 0.9, where 1 is the maximum; inactive = score below 0.9.

Sequence of Paired box protein Pax-6 (Homo sapiens) (P26367 whole entry, looked up): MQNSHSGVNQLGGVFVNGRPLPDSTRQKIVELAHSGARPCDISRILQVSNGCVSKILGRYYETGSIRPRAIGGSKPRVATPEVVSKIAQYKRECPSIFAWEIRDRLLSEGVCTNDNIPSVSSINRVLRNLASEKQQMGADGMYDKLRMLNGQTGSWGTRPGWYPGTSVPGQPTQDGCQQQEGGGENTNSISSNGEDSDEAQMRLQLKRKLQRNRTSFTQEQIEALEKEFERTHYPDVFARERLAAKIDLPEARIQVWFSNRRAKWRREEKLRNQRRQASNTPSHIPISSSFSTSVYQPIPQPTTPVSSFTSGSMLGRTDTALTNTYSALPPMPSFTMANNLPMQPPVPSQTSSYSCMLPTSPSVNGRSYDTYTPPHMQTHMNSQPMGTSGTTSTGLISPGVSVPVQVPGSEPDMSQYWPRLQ
Sequence of Hepatocyte nuclear factor 6 (Homo sapiens) (Q9UBC0 whole entry, looked up): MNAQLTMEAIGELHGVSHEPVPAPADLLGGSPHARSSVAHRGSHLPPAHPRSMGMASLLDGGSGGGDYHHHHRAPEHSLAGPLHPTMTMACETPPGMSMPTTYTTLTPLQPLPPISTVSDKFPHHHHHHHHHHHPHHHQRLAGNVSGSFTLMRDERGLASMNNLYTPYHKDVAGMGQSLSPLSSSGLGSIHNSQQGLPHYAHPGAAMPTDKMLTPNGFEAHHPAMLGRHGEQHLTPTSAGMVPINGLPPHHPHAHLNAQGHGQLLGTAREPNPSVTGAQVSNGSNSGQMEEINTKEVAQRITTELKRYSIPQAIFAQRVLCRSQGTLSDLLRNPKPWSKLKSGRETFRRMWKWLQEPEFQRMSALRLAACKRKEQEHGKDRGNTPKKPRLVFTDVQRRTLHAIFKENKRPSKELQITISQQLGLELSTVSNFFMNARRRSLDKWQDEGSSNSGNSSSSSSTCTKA
Sequence of Transcription factor Sp1 (Homo sapiens) (P08047 whole entry, looked up): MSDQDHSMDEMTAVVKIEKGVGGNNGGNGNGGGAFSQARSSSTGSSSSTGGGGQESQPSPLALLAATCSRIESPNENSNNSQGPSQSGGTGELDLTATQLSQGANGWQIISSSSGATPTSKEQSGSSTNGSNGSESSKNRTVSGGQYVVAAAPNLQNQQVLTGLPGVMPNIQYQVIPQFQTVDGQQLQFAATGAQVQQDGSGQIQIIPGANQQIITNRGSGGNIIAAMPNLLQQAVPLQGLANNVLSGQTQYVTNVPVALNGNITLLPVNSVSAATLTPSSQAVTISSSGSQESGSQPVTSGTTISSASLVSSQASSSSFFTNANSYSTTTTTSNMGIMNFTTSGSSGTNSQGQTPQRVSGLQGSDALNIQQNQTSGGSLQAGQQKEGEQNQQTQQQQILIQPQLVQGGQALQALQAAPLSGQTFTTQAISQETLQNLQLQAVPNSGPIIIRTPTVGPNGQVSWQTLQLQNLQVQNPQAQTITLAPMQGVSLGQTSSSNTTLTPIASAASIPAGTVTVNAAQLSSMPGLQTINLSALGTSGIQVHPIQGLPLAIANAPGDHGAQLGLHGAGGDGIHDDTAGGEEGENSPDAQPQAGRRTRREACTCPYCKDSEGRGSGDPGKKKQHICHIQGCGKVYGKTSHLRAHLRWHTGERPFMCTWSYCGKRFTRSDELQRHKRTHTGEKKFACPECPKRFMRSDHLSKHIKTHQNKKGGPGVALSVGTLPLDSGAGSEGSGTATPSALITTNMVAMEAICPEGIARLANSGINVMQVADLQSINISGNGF
Sequence of Signal transducer and activator of transcription 3 (Homo sapiens) (P40763 whole entry, looked up): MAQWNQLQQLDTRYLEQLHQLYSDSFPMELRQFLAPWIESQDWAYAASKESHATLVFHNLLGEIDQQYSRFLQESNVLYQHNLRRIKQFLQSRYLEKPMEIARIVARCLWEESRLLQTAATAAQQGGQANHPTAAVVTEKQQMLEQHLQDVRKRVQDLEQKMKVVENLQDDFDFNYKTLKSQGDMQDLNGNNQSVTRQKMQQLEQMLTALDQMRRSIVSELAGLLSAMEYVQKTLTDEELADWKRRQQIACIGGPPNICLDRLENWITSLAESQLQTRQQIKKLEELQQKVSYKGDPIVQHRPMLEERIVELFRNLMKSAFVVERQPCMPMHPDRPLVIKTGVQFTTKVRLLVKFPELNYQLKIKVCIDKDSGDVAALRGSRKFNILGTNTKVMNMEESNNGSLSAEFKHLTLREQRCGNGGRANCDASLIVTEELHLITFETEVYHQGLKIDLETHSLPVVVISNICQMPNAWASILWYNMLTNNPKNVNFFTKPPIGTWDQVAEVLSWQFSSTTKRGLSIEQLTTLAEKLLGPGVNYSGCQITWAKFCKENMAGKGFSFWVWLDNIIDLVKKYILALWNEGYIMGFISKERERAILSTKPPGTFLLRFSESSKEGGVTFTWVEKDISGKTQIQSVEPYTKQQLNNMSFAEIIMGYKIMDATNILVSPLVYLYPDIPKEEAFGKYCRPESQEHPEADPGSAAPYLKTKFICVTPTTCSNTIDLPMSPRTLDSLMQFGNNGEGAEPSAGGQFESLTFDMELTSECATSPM
Sequence of Hypoxia-inducible factor 1-alpha (Homo sapiens) (Q16665 whole entry, looked up): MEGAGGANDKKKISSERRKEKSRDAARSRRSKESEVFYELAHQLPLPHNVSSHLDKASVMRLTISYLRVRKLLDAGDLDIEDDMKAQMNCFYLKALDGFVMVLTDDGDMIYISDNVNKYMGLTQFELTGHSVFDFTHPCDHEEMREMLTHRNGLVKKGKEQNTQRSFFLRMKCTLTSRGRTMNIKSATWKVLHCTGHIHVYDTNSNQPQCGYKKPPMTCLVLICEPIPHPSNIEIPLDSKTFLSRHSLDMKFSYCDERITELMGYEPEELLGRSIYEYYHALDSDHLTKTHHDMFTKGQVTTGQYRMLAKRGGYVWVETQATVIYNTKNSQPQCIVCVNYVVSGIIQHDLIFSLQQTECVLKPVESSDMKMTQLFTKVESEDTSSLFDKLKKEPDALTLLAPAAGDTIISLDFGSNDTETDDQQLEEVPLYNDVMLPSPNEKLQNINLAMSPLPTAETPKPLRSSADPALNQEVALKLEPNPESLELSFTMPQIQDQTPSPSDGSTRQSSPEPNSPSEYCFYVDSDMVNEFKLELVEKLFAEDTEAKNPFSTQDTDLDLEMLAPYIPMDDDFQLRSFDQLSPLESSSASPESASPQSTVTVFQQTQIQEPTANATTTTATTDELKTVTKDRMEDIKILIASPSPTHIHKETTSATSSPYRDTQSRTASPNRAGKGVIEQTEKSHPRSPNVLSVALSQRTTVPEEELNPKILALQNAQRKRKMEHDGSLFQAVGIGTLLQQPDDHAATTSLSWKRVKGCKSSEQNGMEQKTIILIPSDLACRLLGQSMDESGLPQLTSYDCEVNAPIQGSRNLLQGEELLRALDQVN
Sequence of Bile acid receptor (Homo sapiens) (Q96RI1 whole entry, looked up): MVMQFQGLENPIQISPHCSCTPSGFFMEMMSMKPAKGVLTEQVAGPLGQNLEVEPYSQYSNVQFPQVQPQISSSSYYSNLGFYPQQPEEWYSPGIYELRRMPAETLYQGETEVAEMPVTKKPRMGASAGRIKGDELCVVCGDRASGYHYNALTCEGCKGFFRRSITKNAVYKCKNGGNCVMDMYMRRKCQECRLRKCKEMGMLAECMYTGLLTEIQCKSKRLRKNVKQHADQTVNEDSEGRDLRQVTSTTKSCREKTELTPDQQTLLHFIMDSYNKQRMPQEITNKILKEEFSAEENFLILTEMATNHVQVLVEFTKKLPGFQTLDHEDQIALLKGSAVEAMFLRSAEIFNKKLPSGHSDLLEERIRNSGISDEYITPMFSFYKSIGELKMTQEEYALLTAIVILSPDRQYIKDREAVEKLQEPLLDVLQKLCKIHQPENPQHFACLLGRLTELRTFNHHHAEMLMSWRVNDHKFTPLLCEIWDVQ
Sequence of Heat shock factor protein 1 (Homo sapiens) (Q00613 whole entry, looked up): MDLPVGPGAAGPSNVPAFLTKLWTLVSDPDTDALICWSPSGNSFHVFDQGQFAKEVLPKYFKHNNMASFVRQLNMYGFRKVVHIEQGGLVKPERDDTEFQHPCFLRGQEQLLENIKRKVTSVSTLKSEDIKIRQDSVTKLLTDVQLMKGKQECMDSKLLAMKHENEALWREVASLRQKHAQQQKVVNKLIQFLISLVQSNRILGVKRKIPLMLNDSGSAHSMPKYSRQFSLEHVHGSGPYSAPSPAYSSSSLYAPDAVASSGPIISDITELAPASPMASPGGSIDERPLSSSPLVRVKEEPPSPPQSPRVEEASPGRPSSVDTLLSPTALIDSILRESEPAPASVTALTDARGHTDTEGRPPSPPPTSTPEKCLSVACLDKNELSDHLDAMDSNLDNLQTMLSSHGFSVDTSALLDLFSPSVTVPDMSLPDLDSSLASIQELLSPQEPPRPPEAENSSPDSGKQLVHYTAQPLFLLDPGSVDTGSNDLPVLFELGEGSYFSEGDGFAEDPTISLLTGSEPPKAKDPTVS

As to `COS(=O)(=O)O`, the result in [1], in [2], in assay [3], in assay [4], in [5] and in [6] was inactive. Moreover, the result in assay [7], in [8], in [9], in assay [10], in assay [11] and in [12] was inactive. Further, the call in assay [13], in [14], in [15] and in assay [16] was inactive.
Turning to `CCCC1O[C@@H]2C[C@H]3[C@@H]4CCC5=CC(=O)C=C[C@]5(C)[C@H]4[C@@H](O)C[C@]3(C)[C@]2(C(=O)CO)O1` (stereo partly drawn), the figures for the AC50 in assay [1] and in assay [10] were 100 µM (active) and 4.12 µM (active), respectively. Also, the call in assay [3], in assay [4], in assay [6], in assay [7], in [9] and in assay [17] was inactive. Besides, the molecule was classed as inactive in assay [11], in assay [12], in assay [13], in assay [14], in [15] and in assay [16].
Regarding `CS(=O)(=O)c1ccc(Cl)cc1`, the call in [18], in [2], in [3], in assay [4], in assay [5] and in assay [6] was inactive. In addition, the outcome in assay [19], in assay [7], in [8], in assay [9], in [11] and in assay [13] was inactive. The result in assay [14], in assay [15], in assay [16] and in assay [20] was inactive. Also, the AC50 in assay [10] was 100 µM (active).
With `CCOC(=O)C(C#N)=C(c1ccccc1)c1ccccc1`, the AC50 is 100 µM (active) in assay [1]; 19.8 µM (active) in assay [5]; 149 µM (active) in assay [19]; 86.9 µM (active) in [7]; 35.1 µM (active) in assay [9]; 1.39 µM (active) in assay [10]. The concentration at half-maximal activity (AC50) is 154 µM (active) in assay [17]; 17.4 µM (active) in [11]; 33.3 µM (active) in [14]; 23.5 µM (active) in [16]; 26 µM (active) in [20]. For the same molecule, the outcome in assay [2], in [4], in [12], in assay [13] and in assay [15] was inactive.
